# Laboratory results taken from PubChem BioAssay (NCATS).
# Several values for one entry are separate records, joined by “and”; a condition that tells them apart may be missing. Equal values may be shown once. Inconclusive results are not listed. The source holds several records for some structures; these can differ, active in one and inactive in another. Activity calls are given as the source filed them. Calls follow the shape of the dose curve; as a rule, active = well fitted curve in the direction sought with a large enough effect; inconclusive = small, poorly fitted or top-dose-only effect, or another doubt; inactive = no such curve, though single readings can be large; an effect the other way counts as inactive or inconclusive.
# How the values were obtained:
# [1] = qHTS Screen of the MIPE 4.0 Collection Against Ewings Sarcoma (RDES) (AID 1259252); also: nearly all actives have a fitted effect of over 35% in size
# Summary of the method: (§1)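 Log-phase cells in RPMI with 5% FBS attached for 4 h, then received compounds as a titration for 48 h at 37C, 5% CO2. Viability was read by CellTiter-Glo luminescence and normalized to DMSO and no-cell wells.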
# [2] = qHTS Screen of the MIPE 4.0 Collection Against Ewings Sarcoma (TC71) (AID 1259253); also: nearly all actives have a fitted effect of over 40% in size
# Summary of the method: as §1
# [3] = qHTS Screen of the MIPE 4.0 Collection Against Ewings Sarcoma (EW8) (AID 1259255); also: nearly all actives have a fitted effect of over 35% in size
# Summary of the method: as §1
# [4] = qHTS Screen of the MIPE 4.0 Collection Against Ewings Sarcoma (TC32) (AID 1259256); also: nearly all actives have a fitted effect of over 45% in size
# Summary of the method: as §1
# [5] = P-glycoprotein substrates identified in KB-3-1 adenocarcinoma cell line, qHTS therapeutic library screen (AID 1346986); also: nearly all actives have a fitted effect of over 60% in size;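 also: potency is for cytotoxicity meaning loss of cell viability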
# Summary of the method: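 Compounds were tested in dose-response against KB-3-1 and KB-8-5-11 cells at 37 degree C for 72 h, and viability was measured by luminescence. AC50 values came from curve fitting with class-based activity calls.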
# [6] = P-glycoprotein substrates identified in KB-8-5-11 adenocarcinoma cell line, qHTS therapeutic library screen (AID 1346987); also: nearly all actives have a fitted effect of over 65% in size
# Summary of the method: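 KB-8-5-11: colchicine-selected sub-line of KB-3-1 over-expressing P-gp; assay medium lacked colchicine. 72 h drug exposure at 37 degree C, CellTiter-Glo.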
# [7] = NS1 protein of Zika virus - qHTS assay to identify small molecule inhibitors in human HEK 293 cells (AID 1347053); also: nearly all actives have a fitted effect of over 55% in size
# Summary of the method: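 Following 20 h seeding, HEK 293 cells took compound, then 1 h later ZIKV MR766 (MOI = 0.5). Incubation ran 24 h at 37 C before TR-FRET detection of NS1; a drop in signal indicates inhibition.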
# Potency is read from the fitted curve at half-maximal effect.
SMILES,Potency [1],Potency [2],Potency [3],Potency [4],Potency [5],Potency [6],Potency [7]
CC(O)C1C(=O)N2C(C(=O)O)=C(SC3CNC(C(=O)N(C)C)C3)C(C)C12 (stereo not given),inactive,inactive,inactive,inactive,inactive,inactive,–
O=C(Nc1cn[nH]c1-c1nc2ccc(CN3CCOCC3)cc2[nH]1)NC1CC1,3.72 µM (active),7.43 µM (active),0.0332 µM (active),0.0662 µM (active),1.16 µM (active),inactive,9.35 µM (active)
CC(C)c1cc(C(=O)N2Cc3ccc(CN4CCN(C)CC4)cc3C2)c(O)cc1O,0.469 µM (active),0.235 µM (active),0.372 µM (active),0.209 µM (active),–,0.092 µM (active),–
O=C(c1cncc(Br)c1)N1CCC(N2CCCC2)CC1,inactive,inactive,inactive,inactive,inactive,inactive,–
CNC(=O)c1nn(C)c2c1C(C)(C)Cc1cnc(Nc3ccc(N4CCN(C)CC4)cc3)nc1-2,1.66 µM (active),1.87 µM (active),2.96 µM (active),2.35 µM (active),–,2.35 µM (active) and 1.46 µM (active),–
COc1ccc(-c2cc3c(C)nc(N)nc3n(C3CCC(OCCO)CC3)c2=O)cn1 (stereo not given),0.118 µM (active),0.0743 µM (active),0.0662 µM (active),0.0264 µM (active),0.184 µM (active),41.8 nM (active) and 366 nM (active),1.48 µM (active)
CCN(CC)CCNC(=O)c1ccc2nc(-c3ccccc3)c(-c3ccc(CN4CCC(n5c(=O)[nH]c6ccccc65)CC4)cc3)nc2c1,23.5 µM (active),23.5 µM (active),16.6 µM (active),18.7 µM (active),–,3.72 µM (active),–
O=C(O)CCCc1c[nH]c2ccccc12,inactive,inactive,inactive,inactive,inactive,inactive,inactive
CCCCOc1c(C(=O)c2c(F)cc(C)cc2F)cnc2n[nH]cc12,2.96 µM (active),2.96 µM (active),18.7 µM (active),16.6 µM (active),inactive and 3.66 µM (active),inactive,inactive
Cc1ccc(CN2CCNCC2)cc1NC(=O)CNc1ccc(F)c(F)c1,6.62 µM (active),5.26 µM (active),26.4 µM (active),13.2 µM (active),inactive,inactive,inactive
Cc1nc(Nc2n[nH]c3c2CN(C(=O)N[C@H](CN(C)C)c2ccccc2)C3(C)C)c2sccc2n1,3.32 µM (active),1.32 µM (active),2.64 µM (active),7.43 µM (active),–,inactive,–
CNC(=O)c1ccc(-c2cnc3ncc(Cc4ccc5ncccc5c4)n3n2)cc1F,inactive,inactive,inactive,inactive,–,inactive,–
CNC(=O)c1ccc(N2C(=S)N(c3cnc(C#N)c(C(F)(F)F)c3)C(=O)C23CCC3)cc1F,1.18 µM (active),2.96 µM (active),8.33 µM (active),8.33 µM (active),inactive,inactive,inactive
c1nc2nc(Nc3ccc(N4CCOCC4)cc3)nc(NC3CCCCC3)c2[nH]1,14.8 µM (active),2.64 µM (active),2.35 µM (active),1.87 µM (active),1.3 µM (active),5.26 µM (active) and 632 nM (active) and 1.16 µM (active),–
COC(=O)Nc1ccc(-c2nc(N3CCOCC3)c3cnn(C4CCN(Cc5cccnc5)CC4)c3n2)cc1,0.166 µM (active),0.059 µM (active),0.0833 µM (active),0.0469 µM (active),1.03 µM (active),148 nM (active) and 920 nM (active),16.6 µM (active)
O=C(O)C1(Cc2cccc(Nc3nccs3)n2)CCC(Oc2cccc(Cl)c2F)CC1 (stereo not given),4.69 µM (active),1.66 µM (active),0.743 µM (active),0.372 µM (active),0.517 µM (active),–,inactive
Nc1nc(NCCNc2ncc(-n3ccnc3)c(-c3ccc(Cl)cc3Cl)n2)ccc1[N+](=O)[O-],0.833 µM (active),inactive,inactive,9.35 µM (active),inactive,inactive,inactive
CC(=O)Nc1nc(C)c(-c2ccc(Cl)c(S(=O)(=O)NCCO)c2)s1,5.9 µM (active),14.8 µM (active),16.6 µM (active),10.5 µM (active),9.2 µM (active),–,inactive
CCOC(=O)C1=C(C)NC2=C(C(=O)CC(C)(C)C2)C1c1ccc(-c2ccccc2)cc1 (stereo not given),26.4 µM (active),26.4 µM (active),29.6 µM (active),23.5 µM (active),inactive,inactive and 23.1 µM (active),10.5 µM (active)
C[C@@H]1COC(Nc2ccc3ncnc(Nc4ccc(OCc5nccs5)c(Cl)c4)c3c2)=N1,2.64 µM (active),3.72 µM (active),20.9 µM (active),10.5 µM (active),–,20.9 µM (active),–

SMILES,Potency [1],Potency [2],Potency [3],Potency [4],Potency [5],Potency [6],Potency [7]
Cc1cc(N2CCOCC2)cc2[nH]c(-c3c(NC[C@@H](O)c4cccc(Cl)c4)cc[nH]c3=O)nc12,0.118 µM (active),0.59 µM (active),20.9 µM (active),1.87 µM (active),–,14.8 µM (active) and 18.4 µM (active),inactive
CC(C)c1noc(N2CCC(COc3ccc(-c4ccc(S(C)(=O)=O)cc4)nc3)CC2)n1,inactive,inactive,inactive,inactive,–,inactive,inactive
Cn1c2ccccc2c2c3c(c4c5ccccc5n(CCC#N)c4c21)CNC3=O,0.935 µM (active),1.18 µM (active),8.33 µM (active),4.69 µM (active),–,5.8 µM (active),–
CC[C@@]1(O)C(=O)OCc2c1cc1n(c2=O)Cc2cc3cc(O)ccc3nc2-1,0.0132 µM (active),0.0118 µM (active),0.0132 µM (active),0.0033 µM (active),–,–,0.0332 µM (active)
Cc1cccc(C=NNc2cc(N3CCOCC3)nc(OCCc3ccccn3)n2)c1,18.7 µM (active),16.6 µM (active),16.6 µM (active),5.26 µM (active),–,–,23.5 µM (active)
CNC(=O)CN1CCC(Oc2cc3c(Nc4cccc(Cl)c4F)ncnc3cc2OC)CC1,0.0148 µM (active),0.0526 µM (active),–,0.0526 µM (active),–,–,–
O=C1CCC[C@@H]2[C@H]3CCC[N+]4([O-])CCC[C@@H](CN12)[C@@H]34 (stereo not given in full),inactive,inactive,inactive,inactive,–,inactive,inactive
Nc1ncnc2c1c(-c1cnc3[nH]ccc3c1)nn2C1CCCC1,0.469 µM (active),0.662 µM (active),2.09 µM (active),1.05 µM (active),–,590 nM (active) and 2.06 µM (active),16.6 µM (active)
COc1cccc(-c2ccc(NC(=O)C3=C(C(=O)O)CCC3)c(F)c2)c1,14.8 µM (active),11.8 µM (active),9.35 µM (active),16.6 µM (active),–,–,2.09 µM (active)
CC(C)c1cnn2c(NCc3ccccc3)cc(N[C@@H](CO)[C@H](O)CO)nc12,0.469 µM (active),0.264 µM (active),0.372 µM (active),0.296 µM (active),–,–,0.526 µM (active)
Cc1coc2c1C(=O)C(=O)c1c-2ccc2c1CCCC2(C)C,inactive,inactive,inactive,0.0037 µM (active),–,–,inactive
COc1ccc2c(OCc3nnc4ccc(-c5ccccc5)nn34)ccnc2c1,inactive,inactive,inactive,inactive,–,inactive,inactive
COc1cc2c(NC3CCN(C(C)C)CC3)nc(C3CCCCC3)nc2cc1OCCCN1CCCC1,7.43 µM (active),7.43 µM (active),5.9 µM (active),5.26 µM (active),–,–,inactive
Cn1cc(-c2ccncc2)c(-c2ccc(OCc3ccc4ccccc4n3)cc2)n1,16.6 µM (active),16.6 µM (active),20.9 µM (active),16.6 µM (active),–,20.6 µM (active),inactive
OCCCNc1cc(-c2ccnc(Nc3cccc(Cl)c3)n2)ccn1,0.166 µM (active),0.118 µM (active),0.148 µM (active),0.166 µM (active),–,83.3 nM (active) and 146 nM (active),0.418 µM (active)
CN(C)Cc1c(C(=O)NCCOc2ccc(C(=O)NO)cc2)oc2ccccc12,1.05 µM (active),0.935 µM (active),1.05 µM (active),0.833 µM (active),–,7.43 µM (active) and 4.61 µM (active),inactive
COc1cccc(Nc2c(C(N)=O)cnc3c(C)cc(S(=O)(=O)c4cccc(C(=O)N(C)C)c4)cc23)c1,inactive,inactive,inactive,inactive,–,inactive,inactive
Cc1c(C)n(Cc2ccc(-c3ccccc3C(=O)O)cc2)c2ccc(C(=O)N[C@@H](C)c3ccc([N+](=O)[O-])cc3)cc12,inactive,inactive,inactive,inactive,–,inactive,–
COc1c(OCCCN2CCOCC2)ccc2c3n(c(=NC(=O)c4cnc(N)nc4)nc12)CCN3,0.0575 µM (active),1.82 µM (active),0.724 µM (active),0.457 µM (active),–,0.15 µM (active),–
O=C(CCCCCCNC(=O)c1cnc(N(c2ccccc2)c2ccccc2)nc1)NO,5.9 µM (active),5.9 µM (active),4.18 µM (active),5.26 µM (active),–,–,inactive
